Results as given in PubChem BioAssay.
Records with an inconclusive call do not appear. The source made the active and inactive calls.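 How the source made its calls, unless noted: active means normalized viability below 100% at a tested concentration; inactive means the rest.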

How the values were obtained:
[1] = growth inhibition of DIPG glioma cells, dose response, cell-based, SU-DIPG-XVII, MIPE5.0, CellTiter-Glo, qHTS (AID 1347060; cut-off not given, nearly all actives have AC50 up to about 26 µM;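 further: cells exposed to compound for 48 hours before viability readout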); conditions: SU-DIPG-XVII viability, CellTiter-Glo ATP luminescence
[2] = growth inhibition of DIPG glioma cells, dose response, cell-based, JHH-DIPG-1, MIPE4.0, CellTiter-Glo, qHTS (AID 1347062; cut-off not given, nearly all actives have AC50 up to about 27 µM;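 further: cells exposed to compound for two days before readout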); conditions: JHH-DIPG-1 viability, CellTiter-Glo ATP luminescence
[3] = growth inhibition of DIPG glioma cells, dose response, cell-based, SU-DIPG-IV, MIPE4.0, CellTiter-Glo, qHTS (AID 1347063; cut-off not given, nearly all actives have AC50 up to about 30 µM;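 further: compound exposure lasted 48 hours before the viability readout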); conditions: SU-DIPG-IV viability, CellTiter-Glo ATP luminescence
[4] = viability loss in pontine glioma line – cell-based, SU-DIPG-XXV, MIPE5.0, CellTiter-Glo, qHTS, dose response (AID 1347065; cut-off not given, nearly all actives have AC50 up to about 26 µM;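 further: cells exposed to compound for 48 hours before ATP readout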); conditions: CellTiter-Glo ATP luminescence
[5] = JHH-DIPG-1 glioma cell viability, MIPE5.0 library, CellTiter-Glo luminescence, qHTS (AID 1347067; cut-off not given, nearly all actives have AC50 up to about 26 µM;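 further: cells exposed to compound for 48 hours before readout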); conditions: JHH-DIPG-1 glioma viability, CellTiter-Glo ATP luminescence
[6] = SU-DIPG-XXV glioma cell viability, MIPE5.0 library, qHTS (AID 1347068; cut-off not given, nearly all actives have IC50 up to about 30 µM;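 further: cells exposed to compound for 48 hours before viability readout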)
[7] = modifiers of HSF1 nuclear foci, imaging, Selleck Cancer Library (AID 1347162; in the data active means plate-normalised HSF1 focus index below about 0.46); conditions: human cells, at 10 µM; SSMD: measured here: HSF1 foci SSMD mean; cell count: measured here: cell number; plate-normalised HSF1 focus index: stronger effect = lower value
[8] = ovarian cancer cell viability with rucaparib, profiling panel, oncology-focused library, rucaparib conditional (AID 1508598); conditions: patient-derived ovarian cancer cells, CellTiter-Glo viability, 144 h, stronger effect = lower value
[9] = sensitizers of A549 cells to miR-34 induction, primary screen, imaging, A549 dox-inducible miR-34, nuclei and caspase counts (AID 1347080;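 active means compounds whose cell count with miR-34 switched on is under 0.7 times the count with it off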); conditions: A549 miR-34 inducible, Hoechst nuclei count, 48 h
[10] = survival rescue of mitochondrial mutant cells in low glucose, primary screen, MELAS cybrids, Rieske KO mouse fibroblasts, CellTiter-Glo (AID 1508586;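 active means mean z-score across replicates of 1.96 or higher in either the MELAS or the Rieske mutant cell line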;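 further: z relative to plate mean and SD of compound and empty wells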)
[11] = at 0.000305 µM, OCI-C5x cells, with rucaparib 10 µM, 100% = cells with rucaparib alone
[12] = at 0.000305 µM, OCI-C5x cells, without rucaparib
[13] = at 0.000305 µM, OCI-P5x cells, with rucaparib 20 µM, 100% = cells with rucaparib alone
[14] = at 0.000305 µM, OCI-P5x cells, without rucaparib
[15] = at 0.00122 µM, OCI-C5x cells, with rucaparib 10 µM, 100% = cells with rucaparib alone
[16] = at 0.00122 µM, OCI-C5x cells, without rucaparib
[17] = at 0.00122 µM, OCI-P5x cells, with rucaparib 20 µM, 100% = cells with rucaparib alone
[18] = at 0.00122 µM, OCI-P5x cells, without rucaparib
[19] = at 0.00488 µM, OCI-C5x cells, with rucaparib 10 µM, 100% = cells with rucaparib alone
[20] = at 0.00488 µM, OCI-C5x cells, without rucaparib
[21] = at 0.00488 µM, OCI-P5x cells, with rucaparib 20 µM, 100% = cells with rucaparib alone
[22] = at 0.00488 µM, OCI-P5x cells, without rucaparib
[23] = at 0.0195 µM, OCI-C5x cells, with rucaparib 10 µM, 100% = cells with rucaparib alone
[24] = at 0.0195 µM, OCI-C5x cells, without rucaparib
[25] = at 0.0195 µM, OCI-P5x cells, with rucaparib 20 µM, 100% = cells with rucaparib alone

CC(C)C[C@H](NC(=O)CNC(=O)c1cc(Cl)ccc1Cl)B1OC(=O)CC(CC(=O)O)(C(=O)O)O1 (stereo partly specified)
2.92: SSMD [7]
inactive: plate-normalised HSF1 focus index [7] 1.18 | viability [8, 11] 104% | viability [8, 12] 124% | viability [8, 13] 111% | viability [8, 14] 113% | viability [8, 15] 107% | viability [8, 16] 123% | viability [8, 17] 111% | viability [8, 18] 110% | viability [8, 19] 100% | viability [8, 20] 122% | viability [8, 21] 112% | viability [8, 22] 110% | viability [8, 23] 107% | viability [8, 24] 119% | viability ([8]; at 0.0195 µM, OCI-P5x cells, without rucaparib) 104% | viability ([8]; at 0.0781 µM, OCI-C5x cells, with rucaparib 10 µM, 100% = cells with rucaparib alone) 101% | viability ([8]; at 0.0781 µM, OCI-C5x cells, without rucaparib) 118% | viability ([8]; at 0.0781 µM, OCI-P5x cells, with rucaparib 20 µM, 100% = cells with rucaparib alone) 103% | viability ([8]; at 0.0781 µM, OCI-P5x cells, without rucaparib) 100%
7560: cell count [7]
active: AC50 [1] 209 nM | AC50 [2] 132 nM | AC50 [3] 66.2 nM | AC50 [4] 83.3 nM | AC50 [5] 235 nM | IC50 [6] 132 nM | viability [8, 25] 97.5% | viability ([8]; at 0.313 µM, OCI-C5x cells, with rucaparib 10 µM, 100% = cells with rucaparib alone) 25% | viability ([8]; at 0.313 µM, OCI-C5x cells, without rucaparib) 16.8% | viability ([8]; at 0.313 µM, OCI-P5x cells, with rucaparib 20 µM, 100% = cells with rucaparib alone) 12.3% | viability ([8]; at 0.313 µM, OCI-P5x cells, without rucaparib) 3.86% | viability ([8]; at 1.25 µM, OCI-C5x cells, with rucaparib 10 µM, 100% = cells with rucaparib alone) 6.01% | viability ([8]; at 1.25 µM, OCI-C5x cells, without rucaparib) 5.13% | viability ([8]; at 1.25 µM, OCI-P5x cells, with rucaparib 20 µM, 100% = cells with rucaparib alone) 2.61% | viability ([8]; at 1.25 µM, OCI-P5x cells, without rucaparib) 1.15% | viability ([8]; at 5 µM, OCI-C5x cells, with rucaparib 10 µM, 100% = cells with rucaparib alone) 1.84% | viability ([8]; at 5 µM, OCI-C5x cells, without rucaparib) 1.81% | viability ([8]; at 5 µM, OCI-P5x cells, with rucaparib 20 µM, 100% = cells with rucaparib alone) 1.46% | viability ([8]; at 5 µM, OCI-P5x cells, without rucaparib) 0.836%

O=C(O)c1ccc2c(c1)nc(Nc1cccc(Cl)c1)c1ccncc12
6500: cell count ([9]; measured here: total cells without miR-34 induction)
5180: cell count ([9]; measured here: total cells with miR-34 induction, stronger effect = lower value)
0.462: SSMD [7]
inactive: fold change ([9]; stronger effect = lower value, cell number ratio, induced over uninduced) 0.797 | plate-normalised HSF1 focus index [7] 1.02 | z-score ([10]; MELAS cybrid survival, CellTiter-Glo 48 h, stronger effect = higher value) -0.486 | viability [8, 11] 103% | viability [8, 12] 125% | viability [8, 13] 103% | viability [8, 14] 105% | viability [8, 15] 119% | viability [8, 16] 130% | viability [8, 18] 111% | viability [8, 19] 106% | viability [8, 20] 118% | viability [8, 22] 104% | viability [8, 24] 126%
-0.116: z-score ([10]; Rieske KO mouse fibroblast survival, CellTiter-Glo 72 h)
active: AC50 [1] 8330 nM | AC50 [2] 16600 nM | AC50 [3] 7430 nM | AC50 [4] 4680 nM | AC50 [5] 2950 nM | IC50 [6] 7420 nM | viability [8, 17] 98.4% | viability [8, 21] 94% | viability [8, 23] 98% | viability [8, 25] 96%
7390: cell count [7]
0.974: fold change ([9]; measured here: relative caspase fold change +Dox/-Dox)
